Measurements reported in PubChem BioAssay (NCI).
The panel holds about 83,000 compounds, 20% with a hit somewhere; the sample as a whole holds those more often.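 Plates (96-well) were seeded with cells, treated with compound at one concentration, and incubated for 48 hours before percent growth was determined.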 A number with no mark means an inactive call. Activity calls are given as the source filed them. The calls were made as follows: active = growth percent below 10; inactive = the rest.

Columns and labels:
Test in all cases: NCI-60 one-dose screen, 48 h (100 = growth as untreated, 0 = no growth, -100 = all killed)
Settings in all cases: 10 µM unless noted
BT-549 breast = test system: BT-549 breast
MDA-MB-435 melanoma = test system: MDA-MB-435 melanoma
SW-620 colon = test system: SW-620 colon
MCF7 breast = test system: MCF7 breast
HCT-116 colon = test system: HCT-116 colon
HCC-2998 colon = test system: HCC-2998 colon
KM12 colon = test system: KM12 colon

SMILES	growth (BT-549 breast)	growth (MDA-MB-435 melanoma)	growth (SW-620 colon)	growth (MCF7 breast)	growth (HCT-116 colon)	growth (HCC-2998 colon)	growth (KM12 colon)
CCCCCCC/C(=N\N=C(N)N)c1ccc(O)cc1	46.9%	41.6%	49%	-21.8% (active)	18.3%	-77% (active)	48.8%
CCC(=O)Nc1ccccc1C#C/C=C\C#Cc1ccccc1C(F)(F)F	39.9%	0.785% (active)	29.7%	33.2%	41%	70.6%	41.5%
COc1ccc(/C=C(\C#N)c2ccccc2)cc1	85.4%	12%	71.4%	103%	85.4%		49.2%
CCCCSc1cc(C)nc(N)n1	88.8%	97.2%	97.8%	94.5%	90.7%		98.8%
O=C(Nc1nc(-c2ccc(Cl)cc2)cs1)c1cc(O)c(O)c(O)c1	24.6%	41%	25.3%	28.3%	17.7%		51.3%
CC1=CC(=O)C(C(C)=Nc2ccccc2Cl)C(=O)O1 (stereo not drawn)	121%	111%	91.6%	118%	100%	119%	108%
Cc1nn(-c2ccccc2)c2nc3c(nc12)C(=O)CCC3	90.9%	98.1%	105%	84.9%	91.6%	92%	87.1%
COc1cc(/C=C2\CCC/C(=C\c3ccc(OCC4CO4)c(OC)c3)C2=O)ccc1OCC1CO1 (stereo not drawn)	30.3%	-32.3% (active)	-23% (active)	-6.99% (active)	-54.7% (active)		-0.568% (active)
COC(=O)CCC1=C(C)C(C)=N/C1=C\c1[nH]c(-c2ccc[nH]2)cc1OC	29.2%	-5.95% (active)	7.46% (active)	4.8% (active)	-59.8% (active)	12.5%	12.7%
C/C(=N\N1CC(=O)NC1=O)c1ccc([N+](=O)[O-])o1	100%	88.5%	97.2%	85.6%	106%		96.3%
COc1ccc(COC(C)=O)cc1	99.7%	111%	98.8%	102%	107%	114%	104%
Cn1cc(-c2csc(-c3c[nH]c4ncccc34)n2)c2cc(Br)cnc21	45.5%	33.8%	39.2%	35%	5.99% (active)	64.2%	63.1%
COc1ccc(/C=C2\NC(=S)NC2=O)cc1	105%	110%	105%	99.9%	99.4%	117%	101%
Cc1ccccc1NC(=O)c1cc2ccccc2cc1O	-0.275% (active)	28.6%	47.2%	80.5%	30.3%	81.5%	23.4%
Cn1cc(-c2nc(-c3c[nH]c4ncc(F)cc34)cs2)c2cccnc21	108%	98.2%	104%	77.9%	101%	81.6%	99.3%
CCCCOc1ccc(C(C)(C)c2ccc(OCCCC)cc2)cc1	106%	117%	112%	104%	95.8%	105%	120%
COc1ccc2c(c1)nc(N)c1c3ccccc3cn21	88.4%	2.56% (active)	56.8%	44.8%	59.1%	103%	63%
COc1cc(/C=C2\COc3ccc(O)cc3C2=O)cc(OC)c1	66.1%	20.1%	2.07% (active)	8.22% (active)	0.249% (active)	109%	17.4%
Cc1ccc(C(=O)Nc2ccc(Cl)cc2C(=O)NCc2ccccc2)cc1	103%	2.07% (active)	58.9%	53.9%	89.9%	86.9%	60.5%
